# Measured values taken from PubChem BioAssay AID1851 (National Center for Advancing Translational Sciences (NCATS), 2009).
# Values joined by “and” are separate entries in the source; they are usually repeats but may differ in a detail not shown here. Identical values can stand only once. Hit rate of the full screen: of about 16,000 compounds, about 5,100 (32%) were called active. Not shown: some 25% with an inconclusive outcome. The list shows a part of the results. Values without a mark were called inactive. Calls follow the shape of the dose curve; as a rule, active = well fitted curve in the direction sought with a large enough effect; inconclusive = small, poorly fitted or top-dose-only effect, or effect the other way; inactive = no such curve, though single readings can be large or run the other way.
# Target: Cytochrome P450 3A4 (Homo sapiens) (UniProt P08684)
# Sequence (P08684 whole entry, looked up): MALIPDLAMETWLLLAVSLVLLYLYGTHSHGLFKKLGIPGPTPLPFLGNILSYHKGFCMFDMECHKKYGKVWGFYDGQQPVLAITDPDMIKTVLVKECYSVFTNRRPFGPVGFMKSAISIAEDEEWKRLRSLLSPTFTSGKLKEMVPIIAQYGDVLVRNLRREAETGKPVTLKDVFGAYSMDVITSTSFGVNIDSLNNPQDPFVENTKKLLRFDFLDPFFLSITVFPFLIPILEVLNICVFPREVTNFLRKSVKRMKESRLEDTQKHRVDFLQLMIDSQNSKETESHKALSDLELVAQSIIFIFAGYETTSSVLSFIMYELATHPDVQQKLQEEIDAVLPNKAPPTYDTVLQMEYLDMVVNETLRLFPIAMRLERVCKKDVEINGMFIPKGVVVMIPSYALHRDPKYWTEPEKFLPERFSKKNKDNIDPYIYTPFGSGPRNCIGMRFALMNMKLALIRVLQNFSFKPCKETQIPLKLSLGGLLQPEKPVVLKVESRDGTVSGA
# Experiment: Cytochrome panel assay with activity outcomes
# Conditions: recombinant CYP, pro-luciferin dealkylation, luminescence, p450-cyp3a4; series mostly up to 57.1 µM; activity, negative = inhibition: at the top concentration
# % is scaled to controls: 0 for no effect and ±100 for the full control effect.
Structure (SMILES),"activity, negative = inhibition",AC50
CC1=C(C(=O)O)N2C(=O)C(NC(=O)c3ccn(C)n3)C2SC1 (stereo not given),0.0496%,
Cc1c(Cl)cccc1NC(=O)c1ccc(-n2ccnc2)nc1,,0.0398 µM (active)
Cc1ccccc1-c1cncnc1NCCN1CCOCC1,,1.58 µM (active)
CC(C)(CO)N1CCN(C(=S)Nc2ccccc2)CC1,-8.25% [at 11.4 µM],
Cc1ccc(C)c(/C(=N\N=C(N)N)C2CC2)c1,-27% [at 11.4 µM],
O=S(=O)(C=C(c1ccccc1)c1ccccc1)c1ccccc1,3.56%,
CN(C)c1ncc2nc(-c3ccc(F)cc3)c(=O)n(CCC#N)c2n1,-6.39%,
COc1ccc(-c2c(C)oc3c(CN4CCN(CCO)CC4)c(O)ccc3c2=O)cc1OC,-0.572% [at 11.4 µM],
COc1cc(=O)n2c(n1)SCCC2,-0.256% [at 2.29 µM],
Cc1nn2c3c(cnc2c1-c1ccccc1)C(=O)CC(c1ccccc1)C3 (stereo not given),-7.16%,
CN(C)c1ccc(-c2cncnc2NCCN2CCOCC2)cc1,,3.16 µM (active)
CS(=O)(=O)N1CCC2(CCCN(c3ccncc3)C2)CC1,-49.8%,
Nc1ccc(CCNc2ncnc3c2ncn3[C@@H]2O[C@@H](CO)[C@H](O)[C@@H]2O)cc1,,25.1 µM (active)
O=C(O)CNCCc1ccccc1,-11.1% [at 11.4 µM],
CN(C)c1ncc2nc(-c3ccccc3)c(=O)n(CCC#N)c2n1,3.78%,
COCCNC(=O)C1CCN(S(=O)(=O)N2CCC3(CC2)OCCO3)CC1,-8.44%,
CCOc1ccc(NC(=O)Cn2nnc(C(=O)NCc3ccccc3OC)c2N)cc1,,11.2 µM (active)
COc1ccc2[nH]cc(CCNc3cc(-c4ccc(C(=O)N(C)C)cc4)ncn3)c2c1,,6.31 µM (active)
CC(=O)Nc1ccc(NCN2C(=O)C3C4CCC(C4)C3C2=O)cc1 (stereo not given),-16.7%,
COCCNc1ccnc(-c2ccccc2C)n1,-23.5%,
COc1ccc(NC(=O)N2CCCC3(CCN(C(=O)c4ccc(OC)cc4)CC3)C2)cc1,,12.6 µM (active)
COc1ccc(C2=CSC(/N=C/c3ccc(F)cc3)=NN2)cc1,0.425% [at 2.29 µM],
N#CCCn1c(=O)cnc2cnc(Oc3ccccc3)nc21,-17.2%,

Structure (SMILES),"activity, negative = inhibition",AC50
O=C(CSCc1ccccc1)Nc1ccc(S(=O)(=O)N2CCOCC2)cc1,-15.3% [at 11.4 µM],
COc1ccc(S(=O)(=O)Nc2ccc(F)cc2)c(C)c1C,,10 µM (active)
Clc1ccccc1-c1ccc2ncnc(NCCN3CCOCC3)c2c1,,5.01 µM (active)
CCCOc1ccc(-c2nc(N)n[nH]2)cc1,8.08% [at 11.4 µM],
CCc1ccc2c(c1)cc(CN(C(=S)Nc1cccc(C)c1)C1CC1)c1nnnn12,,2.24 µM (active)
CCN(CCO)Cc1csc2cccc(Br)c12,-1.38%,
COc1ccccc1-c1cc(NCc2ccccc2)ncn1,-25.9%,
CC(C)(C)N1C(=O)[C@H]2[C@@H]3[C@H](O)[C@H](O)CC(=O)[C@H]3CC[C@H]2C1=O,-16.1% [at 11.4 µM] and -10.3% [at 11.4 µM],
O=C(COC(=O)c1cccnc1Nc1cccc(C(F)(F)F)c1)NCc1ccc2c(c1)OCO2,,0.501 µM (active)
CN(C)c1ncc2nc(-c3ccc(F)cc3)c(=O)n(C[C@H]3CCCO3)c2n1,-4.69%,
Cc1ccc(C(C(=O)NC2CCCCC2)N2CCN(C(=O)c3ccco3)CC2)cc1 (stereo not given),-19.6% [at 2.29 µM],
C=CCn1c(C)cc(C(=O)CN2C(=O)c3ccccc3C2=O)c1C,,2.82 µM (active)
CC1CCCC(C)N1C(=O)c1cc(-c2ccc(Cl)c(Cl)c2)on1 (stereo not given),,12.6 µM (active)
O=C(c1cccc(F)c1)N1CCC2(CCCN(Cc3ccccc3)C2)CC1,-24.7%,
c1ccc2oc(C3=NCCN3)cc2c1,-11.9%,
N#Cc1cccc(-c2ccc3ncnc(NCc4cccs4)c3c2)c1,,3.16 µM (active)
CN(C)N1C(N)=C(C#N)C(c2cccnc2)C2=C1CC(C)(C)CC2=O (stereo not given),,2.24 µM (active)
Cc1ncsc1C(=O)N1N=C2/C(=C/c3ccccc3)CCCC2C1c1ccccc1 (stereo not given),,5.01 µM (active)
NCCOB(c1ccccc1)c1ccccc1,,12.6 µM (active)
O=C1NCCN1Cc1cccc(Cl)c1,-19%,
CNS(=O)(=O)c1ccccc1C(=N)c1ccccc1,-6.85% [at 11.4 µM],
CCOC(=O)c1cnn(CCOC(=O)C(C)(C)C)c1NC(=O)C(C)(C)C,,12.6 µM (active)
CCCNC(=O)Nc1ccc2c(c1)nc(C)n2C,16.3%,

Structure (SMILES),"activity, negative = inhibition",AC50
N#Cc1c(-c2ccccc2)nc(-c2ccccc2)[nH]c1=O,-11%,
N#CCSc1nc2ccc(N3CCCCC3)cc2c(=O)n1Cc1ccccc1,,7.08 µM (active)
C=C1C(=O)C=C2CN(C(=O)c3ccccc3)[C@@](Cc3ccc(OC)cc3)(C(=O)OC)[C@@H]12,,1.58 µM (active)
CCC(C)Nc1nc(OCC(F)(F)F)nc(OCC(F)(F)F)n1 (stereo not given),4.7% [at 11.4 µM],
CN(C)C(=O)Oc1cccc([N+](C)(C)C)c1,-1.98% [at 25.6 µM],
O=c1c(-c2ccc(F)cc2)nc2cnc(Nc3ccccc3)nc2n1Cc1cccs1,-25.5%,
COc1ccc(-c2nc3cnc(N(C)C)nc3n(CCc3ccccc3)c2=O)cc1,-16.1%,
COC(=O)c1cc(C#N)c(Oc2ccc(OC)cc2)nc1C,,14.1 µM (active)
CSc1nsc(SC)c1C(=O)Nc1ccc(C)cc1,,7.94 µM (active)
CN(C)c1nccc(N(Cc2ccccc2)Cc2ccccc2)c1C#N,,12.6 µM (active)
Cc1ccccc1-c1nc(N2CCNCC2)c2ccccc2n1,,25.1 µM (active)
CC(C)c1nnc(NC(=O)c2sc3ccccc3c2Cl)s1,7.5%,
COc1ccccc1-c1cncnc1Nc1ccc(F)cc1,,0.158 µM (active)
Cc1ccccc1NC1=NC(=S)N(c2ccccc2)C12CCOC(C)(C)C2 (stereo not given),,10 µM (active)
NC(=S)N/N=C/c1ccccc1OCc1cccc(Cl)c1,-18.2% [at 2.29 µM],
CCN(CC(=O)Nc1ccc([N+](=O)[O-])cc1OC)c1ccccc1,,12.6 µM (active)
Cc1[nH]n(-c2ccccc2)c(=O)c1CCOC(=O)c1cccc(C(F)(F)F)c1,,3.16 µM (active)
CCn1c(SCC(=O)Nc2ccccc2C(=O)OC)nnc1-c1ccc(N)cc1,,0.631 µM (active)
O=C(Oc1c(Br)cc(C(=S)N2CCOCC2)cc1Br)c1ccc(Cl)cc1,-1.32% [at 2.29 µM],
CCCCN(C)Cc1c(C)[nH]c2ccc(Cl)cc2c1=O,-22.9%,
O=C(Cn1cc(C(=O)c2ccco2)c2ccccc21)NCc1ccco1,,25.1 µM (active)
FC(F)(F)c1nnc(-c2ccccc2)nc1Sc1ccccc1,-29.6%,
CCCCOC(=O)CCc1c(C)[nH]c(=O)c(C#N)c1C,-27.2%,

Structure (SMILES),"activity, negative = inhibition",AC50
O=S(=O)(c1ccccc1)N1CCC[C@@]2(CCN(c3ccncc3)C2)C1,,3.98 µM (active)
N#C/C(=C\c1cn[nH]c1-c1ccccc1)C(=O)NC1CCCCCC1,,7.08 µM (active)
CC(C)Oc1ccc(C2CC(=O)NC3=C2C(=O)CCC3)cc1 (stereo not given),-29.8%,
O=C(O)/C=C\C(=O)Nc1ccccn1,-10.9% [at 11.4 µM],
Cc1noc(C)c1-c1cc(Nc2ccccc2)ncn1,-41.5%,
C=CCCC(=O)Nc1nc(C)c(-c2csc(Nc3ccc(Cl)cc3)n2)s1,,10 µM (active)
CN1CCN(c2cc(-c3ccc(N(C)C)cc3)ncn2)CC1,-24.7%,
COc1cccc(-c2ccc3ncnc(Nc4ccccc4)c3c2)c1,,10 µM (active)
CCCN(C(=S)Nc1ccccc1)C1CCS(=O)(=O)C1 (stereo not given),-16.8%,
COC(=O)[C@@H]1[C@@H]2C[C@H]3c4[nH]c5ccccc5c4CCN3C[C@@H]2CC[C@@H]1OS(=O)(=O)O,0.48% [at 11.4 µM],
C[C@@H](C(=O)NCc1ccccn1)[C@H]1C[C@]1(C)[C@H](NC(=O)OCc1ccccc1)c1ccccc1,,5.01 µM (active)
O=c1c(-c2cc(F)cc(F)c2)nc2cnc(N3CCOCC3)nc2n1-c1ccccc1,,inactive
O=C(O)[C@H](CCc1ccccn1)c1ccccc1,0.483% [at 11.4 µM],
Fc1ccccc1OCCCCSc1ncccn1,15.6%,
COc1ccc(NS(=O)(=O)c2ccc(I)cc2)cc1N1CCN(C)CC1,,inactive
O=C(CSc1nnc(-c2ccccn2)n1Cc1ccco1)Nc1ccc2c(c1)OCO2,,0.891 µM (active)
Cc1cc(C)cc(-n2nnnc2SCC(=O)Nc2nc(-c3ccc(Cl)cc3)cs2)c1,,3.98 µM (active)
CCOC(=O)c1cn(-c2nc(-c3ccc(Cl)cc3)cs2)c2c(F)c(N3CC(C)OC(C)C3)c(F)cc2c1=O (stereo not given),-1.76%,
C[C@@H](C[C@H](N)C(=O)O)C(=O)O,-6.03% [at 11.4 µM],
COc1cccc(-c2ccc3ncnc(N(C)C)c3c2)c1,,7.94 µM (active)
COc1ccc(CNc2ncncc2-c2cccnc2)c(OC)c1,,0.501 µM (active)
